Laboratory results as given in publication PMC4336329 (PLoS ONE, 2015).
Out of some 310,000 compounds screened, about 14,000 (4.5%) showed an effect of 50% or more. The effect is printed as a negative number. What follows is part of a selection rich in strong results, with near analogues and random picks from the rest.

Molecular target: human ether-à-go-go-related gene (hERG) potassium channel (human, UniProt Q12809)
Assay: primary screen, population patch clamp on CHO cells stably expressing hERG; higher = less effect of the substance
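Note: peak tail current of the secondary pulse compared with the same well before compound.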

Chain of human ether-à-go-go-related gene (hERG) potassium channel (Q12809 whole entry, looked up): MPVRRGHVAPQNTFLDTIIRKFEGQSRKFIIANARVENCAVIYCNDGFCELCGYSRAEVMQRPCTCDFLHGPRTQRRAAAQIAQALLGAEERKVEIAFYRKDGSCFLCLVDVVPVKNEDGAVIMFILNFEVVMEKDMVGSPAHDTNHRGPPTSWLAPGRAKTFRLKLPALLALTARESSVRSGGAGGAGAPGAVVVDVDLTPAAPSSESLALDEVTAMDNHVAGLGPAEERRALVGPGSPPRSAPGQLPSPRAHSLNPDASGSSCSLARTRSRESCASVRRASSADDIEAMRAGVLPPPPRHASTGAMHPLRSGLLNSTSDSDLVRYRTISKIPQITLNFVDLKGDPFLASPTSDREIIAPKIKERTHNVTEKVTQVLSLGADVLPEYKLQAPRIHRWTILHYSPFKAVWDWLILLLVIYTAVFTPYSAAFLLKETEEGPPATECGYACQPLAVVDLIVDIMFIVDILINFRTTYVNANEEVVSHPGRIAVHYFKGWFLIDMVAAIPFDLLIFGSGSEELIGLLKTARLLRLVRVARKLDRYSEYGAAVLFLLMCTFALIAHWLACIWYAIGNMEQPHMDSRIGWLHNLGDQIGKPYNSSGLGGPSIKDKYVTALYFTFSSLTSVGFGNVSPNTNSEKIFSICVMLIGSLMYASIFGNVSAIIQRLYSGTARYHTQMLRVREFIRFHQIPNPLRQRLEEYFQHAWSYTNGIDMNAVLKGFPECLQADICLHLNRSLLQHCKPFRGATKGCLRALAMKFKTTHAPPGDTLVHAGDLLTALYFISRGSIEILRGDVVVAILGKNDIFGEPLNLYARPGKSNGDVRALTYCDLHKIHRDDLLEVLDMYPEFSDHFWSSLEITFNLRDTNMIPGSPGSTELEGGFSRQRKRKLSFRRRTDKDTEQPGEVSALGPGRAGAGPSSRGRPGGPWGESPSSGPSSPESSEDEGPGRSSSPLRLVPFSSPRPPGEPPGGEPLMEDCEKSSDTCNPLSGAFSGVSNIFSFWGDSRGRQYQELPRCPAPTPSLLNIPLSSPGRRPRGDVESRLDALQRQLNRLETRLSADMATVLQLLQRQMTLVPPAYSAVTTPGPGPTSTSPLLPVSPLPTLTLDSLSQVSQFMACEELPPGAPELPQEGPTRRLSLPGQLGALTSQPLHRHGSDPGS

Point of comparison: `CCOC(=O)CSc1nnc([C@H](Cc2ccccc2)NC(=O)OC(C)(C)C)o1`, “hERG current change (%, negative = inhibition) at 10uM” value -14.3%. Against it:
- CCOc1ccc(C(=O)NCC(=O)OCC(=O)Nc2ccccc2OC)cc1 — lower, -18.1%
- CCC(CC)C(=O)Nc1cc(C)cc(C)c1 — higher, 0.735%
- CC(NC(=O)COC(=O)CNC(=O)C1CCCCC1)c1ccccc1 (stereo not shown) — higher, -3.81%
- COc1ccc(/C=N/NC(=O)c2nnn(-c3nonc3N)c2-c2cccs2)c(OC)c1 — higher, 13.1%
- CC(C)(C)NC(=O)C(OC(=O)c1cccs1)c1ccccc1 (stereo not shown) — higher, 58.8%
- Cc1ccc(C(=O)NC(=S)NNC(=O)COc2ccccc2C)cc1 — higher, 15.3%
- O=C(O)C1CCCCC1C(=O)NCCc1ccncc1 (stereo not shown) — higher, 1.96%
- O=C(c1ccc(F)cc1)N1CCN2C(=O)c3ccccc3C12c1ccccc1 (stereo not shown) — lower, -31.5%
- COc1ccc2[nH]c(=O)c(CN(C(C)=O)c3cccc(C)c3)cc2c1 — higher, -8.64%
- Nc1nonc1-n1nnc(C(=O)N/N=C/c2ccccc2)c1CSc1ccc(Cl)cc1 — lower, -23.6%
- Cc1ccccc1C(=O)OC1OC(=O)C(Cl)=C1N1CCOCC1 (stereo not shown) — lower, -20.1%
- O=C1CCCC2=C1C(c1ccncc1)c1c(nc(SCc3ccccc3)[nH]c1=O)N2 (stereo not shown) — higher, 17.7%
- CCOC(=O)N1CCN(C(=O)c2cnc3n(c2=O)CCS3)CC1 — higher, 7.34%
- CC(=O)c1cnc2n(c1=O)CCS2 — higher, 27.8%
- O=C(c1cc([N+](=O)[O-])ccc1N1CCN(S(=O)(=O)c2ccc(Cl)c(Cl)c2)CC1)N1CCOCC1 — lower, -52.4%
- O=C(c1cc([N+](=O)[O-])ccc1N1CCOCC1)N1CCN(S(=O)(=O)c2ccc(F)cc2)CC1 — lower, -32.5%
- O=C(c1cc([N+](=O)[O-])ccc1N1CCOCC1)N1CCN(S(=O)(=O)c2cc(Cl)ccc2Cl)CC1 — lower, -32.3%
- O=C(c1cnc2n(c1=O)CCS2)N1CCN(c2ccc([N+](=O)[O-])cc2)CC1 — lower, -63%
- CCOC(=O)C(C)Sc1nnc(Cc2cc(=O)[nH]c(=O)[nH]2)n1-c1ccc(Cl)cc1 (stereo not shown) — higher, 2.15%
- C/C(=N/OC(=O)c1c(F)cccc1F)c1nccs1 — higher, 3.34%
- COc1ccc2c(COC(=O)CNC(=O)C34CC5CC(CC(C5)C3)C4)cc(=O)oc2c1 — lower, -31.4%
- COc1ccc([C@@H](C)NC(=O)c2ccc3oc(C(C)C)nc3c2)cc1 — higher, 26.1%
- O=C(NC(=S)Nc1ccccc1F)c1ccc(Br)o1 — higher, 8.98%
- O=C(c1ccco1)N1CCN(C(=O)C2CC(c3ccc(Cl)cc3)=NO2)CC1 (stereo not shown) — lower, -76.2%
- COc1cccc(C2=NOC(C(=O)N3CCN(C(=O)c4ccco4)CC3)C2)c1 (stereo not shown) — lower, -40.1%
- COc1ccc(C2=NOC(C(=O)N3CCN(C(=O)c4ccco4)CC3)C2)cc1OC (stereo not shown) — higher, 0.127%
- O=C(c1ccco1)N1CCN(C(=O)C2CC(c3ccccc3F)=NO2)CC1 (stereo not shown) — lower, -18.3%
- O=C(c1ccco1)N1CCN(C(=O)C2CC(c3ccc(F)cc3)=NO2)CC1 (stereo not shown) — lower, -72.5%
- COc1cc(OC)c(C2=NOC(C(=O)N3CCN(C(=O)c4ccco4)CC3)C2)cc1Cl (stereo not shown) — lower, -35.3%
- N#CC1(c2ccccc2)CCCN1C(=O)c1ccc(Br)cc1 (stereo not shown) — higher, -8.79%
- CC(=O)Nc1ccc(NC(=O)COc2ccc3c(c2)CCC3)cc1 — higher, 24.5%
- N#CC1CCCc2c1[nH]c1ccc([N+](=O)[O-])cc21 (stereo not shown) — higher, 12.5%
- C=CCN1C2CCCC1CC(NC(=O)Nc1cc(C)cc(C)c1)C2 (stereo not shown) — lower, -51.8%
- S=C(Nc1ccccc1Cl)NC1CC2CCCC(C1)N2C1CC1 (stereo not shown) — lower, -23.8%
- CCCN1C2CCCC1CC(NC(=S)Nc1cc(C)cc(C)c1)C2 (stereo not shown) — lower, -83.7%
- Cc1cc(C)cc(NC(=S)NC2CC3CCCC(C2)N3C2CC2)c1 (stereo not shown) — lower, -67.3%
- CCCN1C2CCCC1CC(NC(=S)Nc1cccc(C)c1)C2 (stereo not shown) — lower, -44.5%
- C=CCN1C2CCCC1CC(NC(=O)Nc1cccc(C(C)=O)c1)C2 (stereo not shown) — higher, 5.52%
- S=C(Nc1cccc(Cl)c1)NC1CC2CCCC(C1)N2C1CCCC1 (stereo not shown) — higher, 19%
- COc1ccc(NC(=S)NC2CC3CCCC(C2)N3C2CC2)cc1 (stereo not shown) — lower, -41.3%
- Cc1cc(C)cc(NC(=O)NC2CCCCCCC2)c1 — higher, -5.07%
- S=C(Nc1ccc(Cl)cc1)NC1CC2CCCC(C1)N2C1CC1 (stereo not shown) — lower, -32.9%
- CCCN1C2CCCC1CC(NC(=S)Nc1cc(C)ccc1C)C2 (stereo not shown) — higher, 11.6%
- S=C(Nc1ccc(Cl)cc1)NC1CC2CCCC(C1)N2C1CCCC1 (stereo not shown) — lower, -55.5%
- CC1=C(C)C(OCCBr)N(c2cc(O)c(Cl)cc2F)C1=O (stereo not shown) — higher, 4.66%
- CN(C(=O)c1ccc(NC(=O)Cc2ccc(NC(=O)C3CCN(C(=O)CCc4ccccc4)CC3)cc2)cc1)C1CC1 — higher, 9.51%
- COc1cccc2cc(C(=O)n3ccc(C)n3)c(=O)oc12 — higher, 8.24%
- CN1CCN(C2=C(NS(=O)(=O)c3ccccc3)C(=O)c3ccccc3C2=O)CC1 — higher, 2.75%
- Cc1ccc(S(=O)(=O)NCC2CCC(C(=O)NCc3ccc4c(c3)OCO4)CC2)cc1 (stereo not shown) — higher, -0.473%
- Cl.Clc1ccccc1CN1CCN(/N=C/c2ccncc2)CC1 — lower, -24.3%
- CCCCCCCN1C/C=C\C(c2ccc(OC)cc2)N(Cc2ccc(F)cc2)C(=O)[C@H]1Cc1ccccc1 (stereo partly shown) — higher, 8.55%
- NC(=O)CC(NC(=O)Cc1ccc(Cl)cc1)c1ccc(N2CCC(Cc3ccccc3)CC2)c([N+](=O)[O-])c1 (stereo not shown) — higher, 17.7%
- Cc1nc(SCC(=O)NCc2ccco2)c2c(C)c(C)sc2n1 — higher, -2.85%
- O=C(COC(=O)c1ccc(NS(=O)(=O)c2cccs2)cc1O)NC1CCCCC1 — higher, 8.92%
- O=C(O)CCS(=O)(=O)c1ccc(-c2ccccc2)cc1 — higher, 19.3%
- CSc1ccc(-c2nc(CSCC(=O)NCCCN3CCCC3=O)c(C)o2)cc1 — lower, -14.4%
- Cc1cc(C)cc(NC(=S)NC2CC3CCCC(C2)N3CC(C)C)c1 (stereo not shown) — higher, -7.32%
- COc1cccc(NC(=S)NC2CC3CCCC(C2)N3C2CCCC2)c1 (stereo not shown) — lower, -33.6%
- Cc1cc(C)cc(NC(=S)NC2CC3CCCC(C2)N3C2CCCC2)c1 (stereo not shown) — lower, -77.5%
- COc1ccc([C@H]2CC(=O)C=C(c3cccc(C(F)(F)F)c3)C2)cc1 — lower, -14.4%
- CC1(c2nnc(Cc3ccccc3)o2)CC(c2ccc([N+](=O)[O-])cc2)=NO1 (stereo not shown) — lower, -63.2%
- CC1(c2nnc(Cc3ccccc3)o2)CC(c2ccc(C#N)cc2)=NO1 (stereo not shown) — lower, -62.3%
- CC1(c2nnc(Cc3ccccc3)o2)CC(c2ccc(Cl)cc2)=NO1 (stereo not shown) — lower, -23.3%
- Cc1ccc(C2=NOC(C)(c3nnc(Cc4ccccc4)o3)C2)cc1 (stereo not shown) — lower, -15.2%
- CC1(c2nnc(Cc3ccccc3)o2)CC(c2ccccc2)=NO1 (stereo not shown) — lower, -18%
- CC1(c2nnc(Cc3ccccc3)o2)CC(c2cccc([N+](=O)[O-])c2)=NO1 (stereo not shown) — higher, -7.45%
- CC1(C)CC(=O)C=C(N2CCNCC2)C1 — higher, 14.9%
- O=C(c1cccc(N2C(=O)c3ccccc3C2=O)c1)N1CCCCCC1 — higher, 2.21%
- CCOC(=O)C1CCCN(C(=O)c2ccc(Cl)c(S(=O)(=O)N3CCCCCC3)c2)C1 (stereo not shown) — lower, -70.7%
- O=C(c1ccc(Cl)c(S(=O)(=O)N2CCCCC2)c1)N1CCCC(C(F)(F)F)C1 (stereo not shown) — lower, -31.8%
- CCOC(=O)C1CCCN(C(=O)c2ccc(C)c(S(=O)(=O)N3CCCCC3)c2)C1 (stereo not shown) — lower, -25.3%
- CCOC(=O)C1CCCN(C(=O)c2ccc(Cl)c(S(=O)(=O)N3CCCCC3)c2)C1 (stereo not shown) — higher, -13.8%
- O=C(c1ccc(Cl)c(S(=O)(=O)N2CCCC2)c1)N1CCCCC1 — higher, 3.08%
- O=C(c1ccc(Cl)c(S(=O)(=O)N2CCCC2)c1)N1CCCC(C(F)(F)F)C1 (stereo not shown) — lower, -18.1%
- O=C(c1ccc(Cl)c(S(=O)(=O)N2CCCCC2)c1)N1CCCC1 — higher, -7.02%
- O=C(c1ccc(Cl)c(S(=O)(=O)N2CCCCCC2)c1)N1CCCC(C(F)(F)F)C1 (stereo not shown) — lower, -58.9%
- CCOC(=O)C1CCCN(C(=O)c2cccc(N3C(=O)c4ccccc4C3=O)c2)C1 (stereo not shown) — lower, -18.4%
- O=C(c1cccc(N2C(=O)c3ccccc3C2=O)c1)N1CCCC(C(F)(F)F)C1 (stereo not shown) — lower, -53.9%
- CC1CCCN(C(=O)c2ccc(Cl)c(S(=O)(=O)N3CCCCCC3)c2)C1 (stereo not shown) — lower, -76.3%
- CSc1cccc(NC(=O)OC2CCCCCCCCCCC2)c1 — higher, 7.83%
- Cc1ccc(S(=O)(=O)N2C(=O)/C(=C3\SC(=S)NC3=O)c3ccccc32)cc1 — higher, 10%
- Fc1ccccc1CSc1ncnc2sc3c(c12)CCCC3 — higher, 2.75%
- O=C(Nc1ccc2nn(-c3ccccc3)nc2c1)c1ccc(Br)o1 — higher, 7.88%
- CCOc1cc(C)c(C(C)C)cc1S(=O)(=O)n1ccc(C)n1 — lower, -29.4%
